# In PubChem BioAssay (NCI):
# This is part of a sample that, as a whole, favours compounds with a hit. Of some 79,000 tested, about 15% had one in any assay. A number with no mark means an inactive call. The source made the active and inactive calls. No stated cut-off is given here; in the data, active means growth inhibition above about 70%; inactive means the rest.
# How the values were obtained:
# [1] = NCI Yeast Anticancer Drug Screen. Data for the rad52 strain (AID 147);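 further: 0% = growth of vehicle-treated control cultures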; conditions: S. cerevisiae rad52 mutant growth inhibition, stronger effect = higher value
# Outline: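 Genetically altered yeast (DNA damage repair defect) treated with compound; inhibition calculated relative to vehicle.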
# [2] = NCI Yeast Anticancer Drug Screen. Data for the wt1 strain (AID 149);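 further: 0% = growth of vehicle-treated wt1 cultures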; conditions: S. cerevisiae wt1 strain (SPY 50644) growth inhibition, stronger effect = higher value
# Outline: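 Growth inhibition read against vehicle controls after compound exposure of the wt1 yeast strain.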
# [3] = NCI Yeast Anticancer Drug Screen. Data for the rad50EPP+ strain (AID 151);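 further: 0% = growth of vehicle-treated control cultures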; conditions: S. cerevisiae rad50 mutant strain, stronger effect = higher value
# Outline: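 Strain rad50EPP+; compound exposure; % growth inhibition vs vehicle.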
# [4] = NCI Yeast Anticancer Drug Screen. Data for the mgt1 strain (AID 153); conditions: S. cerevisiae mgt1 mutant growth inhibition, stronger effect = higher value
# Outline: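 Read-out: yeast growth inhibition vs vehicle control. Strain mgt1, drawn from a panel altered in DNA damage repair or cell cycle control.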
# [5] = NCI Yeast Anticancer Drug Screen. Data for the rad50 strain (AID 155);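 further: 0% = growth of vehicle-only cultures of the same strain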; conditions: S. cerevisiae rad50 strain growth inhibition, stronger effect = higher value
# Outline: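 Readout: growth inhibition relative to vehicle-treated cultures. Compound exposure was carried out in a genetically defined yeast strain deficient in DNA damage repair.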
# [6] = NCI Yeast Anticancer Drug Screen. Data for the mec2-1 strain (AID 157); conditions: S. cerevisiae mec2-1 strain, stronger effect = higher value
# Outline: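 Cells of the genetically defined mec2-1 yeast strain are incubated with test compound. Inhibition of growth is calculated against vehicle-treated controls.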
# [7] = NCI Yeast Anticancer Drug Screen. Data for the rad14 strain (AID 159);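 further: 0% = growth of vehicle-treated control cultures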; conditions: S. cerevisiae rad14 strain growth inhibition, stronger effect = higher value
# Outline: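 Growth inhibition vs vehicle controls; genetically altered yeast strain (DNA damage repair defect) treated with test compounds.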
# [8] = NCI Yeast Anticancer Drug Screen. Data for the sgs1 mgt1 strain (AID 161);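 further: 0% = growth of cultures given vehicle only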; conditions: S. cerevisiae sgs1 mgt1 strain, stronger effect = higher value
# Outline: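 Mutant yeast exposed to compound; growth scored against vehicle-only wells.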
# [9] = NCI Yeast Anticancer Drug Screen. Data for the cln2 rad14 strain (AID 165);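 further: 0% = growth equal to vehicle treated cultures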; conditions: S. cerevisiae cln2 rad14 strain, stronger effect = higher value
# Outline: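 The screen exposed genetically defined yeast (cln2 rad14) to test compounds and scored growth inhibition relative to vehicle-treated controls.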
# [10] = NCI Yeast Anticancer Drug Screen. Data for the bub3 strain (AID 167); conditions: S. cerevisiae bub3 mutant strain, stronger effect = higher value
# Outline: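 Readout: yeast growth inhibition, expressed relative to vehicle-only wells. The test organism is a mutant strain from a panel with lesions in DNA repair or checkpoint genes.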
# [11] = NCI Yeast Anticancer Drug Screen. Data for the wt2 strain (AID 169);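 further: 0% = growth of vehicle-treated yeast cultures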; conditions: S. cerevisiae wt2 strain growth inhibition, stronger effect = higher value
# Outline: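 Steps: yeast strain treated with compound; growth recorded; inhibition calculated relative to cultures given vehicle alone.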
# [12] = NCI Yeast Anticancer Drug Screen. Data for the mlh1 strain (AID 171);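 further: 0% = growth of vehicle-treated control cultures of the same strain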; conditions: S. cerevisiae mlh1 strain growth inhibition, stronger effect = higher value
# Outline: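 Yeast screen: mutant strain plus compound, growth scored against vehicle control wells.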
# [13] = NCI Yeast Anticancer Drug Screen. Data for the sgs1 strain (AID 173);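 further: 0% = growth of vehicle-only control cultures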; conditions: S. cerevisiae sgs1 mutant, stronger effect = higher value
# Outline: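 Inhibition of yeast growth served as the measure. The mutant strain was treated with each compound, and growth was normalised to cultures receiving vehicle alone.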
# [14] = NCI Yeast Anticancer Drug Screen. Data for the mlh1 rad18 strain (AID 175); conditions: S. cerevisiae mlh1 rad18 strain growth inhibition, stronger effect = higher value
# Outline: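 Compound-treated yeast growth, normalised to vehicle controls. Strain bears defined DNA repair mutations.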
# [15] = NCI Yeast Anticancer Drug Screen. Data for the rad18 strain (AID 177); conditions: S. cerevisiae rad18 mutant growth inhibition, stronger effect = higher value
# Outline: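 Inhibition values reflect reduced yeast growth compared with vehicle-treated controls, using a strain engineered with a DNA damage repair defect.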
# [16] = at 5.0 µM (retest, dose inferred, filed as 0.5)
# [17] = at 50.0 µM (retest, dose inferred, filed as 5.0)
compound,measurement,setting,value
CSc1nc(C)c(CCOC(C)=O)c(N=P(c2ccccc2)(c2ccccc2)c2ccccc2)n1,growth inhibition,[1]; at 1.2 µM,10%
same,growth inhibition,[1]; at 3.7 µM,4%
same,growth inhibition,[1]; at 11.0 µM,-3%
same,growth inhibition,[1]; at 33.0 µM,-9%
same,growth inhibition,[1]; at 100.0 µM,92% (active)
same,growth inhibition,[2]; at 1.2 µM,9%
same,growth inhibition,[2]; at 3.7 µM,5%
same,growth inhibition,[2]; at 11.0 µM,-2%
same,growth inhibition,[2]; at 33.0 µM,-3%
same,growth inhibition,[2]; at 100.0 µM,92% (active)
same,growth inhibition,[3]; at 1.2 µM,12%
same,growth inhibition,[3]; at 3.7 µM,5%
same,growth inhibition,[3]; at 11.0 µM,1%
same,growth inhibition,[3]; at 33.0 µM,1%
same,growth inhibition,[3]; at 100.0 µM,13%
same,growth inhibition,[4]; at 1.2 µM,10%
same,growth inhibition,[4]; at 3.7 µM,2%
same,growth inhibition,[4]; at 11.0 µM,-2%
same,growth inhibition,[4]; at 33.0 µM,-15%
same,growth inhibition,[4]; at 100.0 µM,90% (active)
same,growth inhibition,[5]; at 1.2 µM,7%
same,growth inhibition,[5]; at 3.7 µM,-8%
same,growth inhibition,[5]; [16],16%
same,growth inhibition,[5]; at 11.0 µM,-21%
same,growth inhibition,[5]; at 33.0 µM,-1%
same,growth inhibition,[5]; [17],42%
same,growth inhibition,[5]; at 50.0 µM,92.2% (active)
same,growth inhibition,[5]; at 100.0 µM,90% (active)
same,growth inhibition,[6]; at 1.2 µM,12%
same,growth inhibition,[6]; at 3.7 µM,8%
same,growth inhibition,[6]; [16],-14%
same,growth inhibition,[6]; at 11.0 µM,1%
same,growth inhibition,[6]; at 33.0 µM,1%
same,growth inhibition,[6]; [17],3%
same,growth inhibition,[6]; at 50.0 µM,94.3% (active)
same,growth inhibition,[6]; at 100.0 µM,90% (active)
same,growth inhibition,[7]; at 1.2 µM,9%
same,growth inhibition,[7]; at 3.7 µM,2%
same,growth inhibition,[7]; at 11.0 µM,-4%
same,growth inhibition,[7]; at 33.0 µM,-5%
same,growth inhibition,[7]; at 100.0 µM,87% (active)
same,growth inhibition,[8]; [16],-2%
same,growth inhibition,[8]; [17],22%
same,growth inhibition,[8]; at 50.0 µM,96.5% (active)
same,growth inhibition,[9]; [16],3%
same,growth inhibition,[9]; [17],86% (active)
same,growth inhibition,[9]; at 50.0 µM,74.8% (active)
same,growth inhibition,[10]; at 1.2 µM,4%
same,growth inhibition,[10]; at 3.7 µM,6%
same,growth inhibition,[10]; [16],10%
same,growth inhibition,[10]; at 11.0 µM,3%
same,growth inhibition,[10]; at 33.0 µM,3%
same,growth inhibition,[10]; [17],93% (active)
same,growth inhibition,[10]; at 50.0 µM,95.6% (active)
same,growth inhibition,[10]; at 100.0 µM,92% (active)
same,growth inhibition,[11]; at 1.2 µM,10%
same,growth inhibition,[11]; at 3.7 µM,3%
same,growth inhibition,[11]; at 11.0 µM,-4%
same,growth inhibition,[11]; at 33.0 µM,-1%
same,growth inhibition,[11]; at 100.0 µM,92% (active)
same,growth inhibition,[12]; at 1.2 µM,12%
same,growth inhibition,[12]; at 3.7 µM,5%
same,growth inhibition,[12]; at 11.0 µM,-2%
same,growth inhibition,[12]; at 33.0 µM,-2%
same,growth inhibition,[12]; at 100.0 µM,92% (active)
same,growth inhibition,[13]; at 1.2 µM,7%
same,growth inhibition,[13]; at 3.7 µM,3%
same,growth inhibition,[13]; at 11.0 µM,-4%
same,growth inhibition,[13]; at 33.0 µM,-2%
same,growth inhibition,[13]; at 100.0 µM,93% (active)
same,growth inhibition,[14]; [16],0%
same,growth inhibition,[14]; [17],23%
same,growth inhibition,[14]; at 50.0 µM,94.6% (active)
C[C@]12CC[C@H](O)CC1=CC[C@@H]1C2CC[C@]2(C)C(=O)NC(=O)CC12 (stereo partly specified),growth inhibition,[1]; at 1.2 µM,-27%
same,growth inhibition,[1]; at 3.7 µM,-23%
same,growth inhibition,[1]; at 11.0 µM,-17%
same,growth inhibition,[1]; at 33.0 µM,58%
same,growth inhibition,[1]; at 100.0 µM,85% (active)
same,growth inhibition,[2]; at 1.2 µM,-22%
same,growth inhibition,[2]; at 3.7 µM,-24%
same,growth inhibition,[2]; at 11.0 µM,-21%
same,growth inhibition,[2]; at 33.0 µM,55%
same,growth inhibition,[2]; at 100.0 µM,84% (active)
same,growth inhibition,[3]; at 1.2 µM,-33%
same,growth inhibition,[3]; at 3.7 µM,-19%
same,growth inhibition,[3]; at 11.0 µM,18%
same,growth inhibition,[3]; at 33.0 µM,74% (active)
same,growth inhibition,[3]; at 100.0 µM,93% (active)
same,growth inhibition,[4]; at 1.2 µM,-41%
same,growth inhibition,[4]; at 3.7 µM,-16%
same,growth inhibition,[4]; at 11.0 µM,79% (active)
same,growth inhibition,[4]; at 33.0 µM,94% (active)
same,growth inhibition,[4]; at 100.0 µM,96% (active)
same,growth inhibition,[5]; at 1.2 µM,-16%
same,growth inhibition,[5]; at 3.7 µM,-19%
same,growth inhibition,[5]; [16],-4%
same,growth inhibition,[5]; at 11.0 µM,-13%
same,growth inhibition,[5]; at 33.0 µM,53%
same,growth inhibition,[5]; [17],69%
same,growth inhibition,[5]; at 50.0 µM,82.4% (active)
same,growth inhibition,[5]; at 100.0 µM,88% (active)
same,growth inhibition,[6]; at 1.2 µM,-23%
same,growth inhibition,[6]; at 3.7 µM,-24%
same,growth inhibition,[6]; [16],-39%
same,growth inhibition,[6]; at 11.0 µM,-27%
same,growth inhibition,[6]; at 33.0 µM,14%
same,growth inhibition,[6]; [17],82% (active)
same,growth inhibition,[6]; at 50.0 µM,77.9% (active)
same,growth inhibition,[6]; at 100.0 µM,83% (active)
same,growth inhibition,[7]; at 1.2 µM,-50%
same,growth inhibition,[7]; at 3.7 µM,-50%
same,growth inhibition,[7]; at 11.0 µM,-38%
same,growth inhibition,[7]; at 33.0 µM,64%
same,growth inhibition,[7]; at 100.0 µM,87% (active)
same,growth inhibition,[8]; [16],33%
same,growth inhibition,[8]; [17],94% (active)
same,growth inhibition,[8]; at 50.0 µM,91.8% (active)
same,growth inhibition,[9]; [16],1%
same,growth inhibition,[9]; [17],80% (active)
same,growth inhibition,[9]; at 50.0 µM,84.7% (active)
same,growth inhibition,[10]; at 1.2 µM,-23%
same,growth inhibition,[10]; at 3.7 µM,-15%
same,growth inhibition,[10]; [16],-4%
same,growth inhibition,[10]; at 11.0 µM,-12%
same,growth inhibition,[10]; at 33.0 µM,60%
same,growth inhibition,[10]; [17],90% (active)
same,growth inhibition,[10]; at 50.0 µM,80% (active)
same,growth inhibition,[10]; at 100.0 µM,86% (active)
same,growth inhibition,[12]; at 1.2 µM,-33%
same,growth inhibition,[12]; at 3.7 µM,-3%
same,growth inhibition,[12]; at 11.0 µM,71% (active)
same,growth inhibition,[12]; at 33.0 µM,94% (active)
same,growth inhibition,[12]; at 100.0 µM,96% (active)
same,growth inhibition,[13]; at 1.2 µM,17%
same,growth inhibition,[13]; at 3.7 µM,45%
same,growth inhibition,[13]; at 11.0 µM,90% (active)
same,growth inhibition,[13]; at 33.0 µM,96% (active)
same,growth inhibition,[13]; at 100.0 µM,97% (active)
same,growth inhibition,[14]; [16],-25%
same,growth inhibition,[14]; [17],82% (active)
same,growth inhibition,[14]; at 50.0 µM,70.3% (active)
same,growth inhibition,[15]; at 1.2 µM,-27%
same,growth inhibition,[15]; at 3.7 µM,-29%
same,growth inhibition,[15]; at 11.0 µM,-23%
same,growth inhibition,[15]; at 33.0 µM,77% (active)
same,growth inhibition,[15]; at 100.0 µM,92% (active)
